# Values without a mark were called inactive. Inconclusive results are not listed. A call without a number means that no potency is given here. Calls of active or inactive are those of the source. The call rests on the fitted dose curve; in most records, active means well fitted curve in the direction sought with a large enough effect in the repeat runs; inconclusive means weak or mixed curves; inactive means no such curve, though single readings can be large; an effect the other way counts as inactive or inconclusive.
# Assays:
# [1] = qHTS RealTime-Glo MT Cell Viability Assay in HepG2 cells - 40 hour (AID 1224870); further: nearly all actives have a fitted effect of over 50% in size
# How it was run: (§1)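 Real-time viability: cells seeded at 600 per well together with NanoLuc and cell-permeant prosubstrate, compounds added after 5 h incubation. Luminescence tracked at 0, 8, 16, 24, 32 and 40 h of exposure.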
# [2] = A CellTox Green Cytotoxicity Assay to monitor cytotoxicity in HEK293 cells - 40 hour (AID 1224871); further: nearly all actives have a fitted effect of over 45% in size
# How it was run: (§2)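 Homogeneous no-lysis format: HEK293 cell suspension mixed with CellTox Green reagent, seeded, incubated 5 h at 37 C/5% CO2, then dosed by pintool with compound in DMSO.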
# [3] = qHTS RealTime-Glo MT Cell Viability Assay in HEK293 cells - 16 hour (AID 1224872); further: top concentration of the series differs between compounds; nearly all actives have a fitted effect of over 50% in size
# How it was run: (§3)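 Assay medium contained NanoLuc luciferase plus cell-permeant prosubstrate, added with HEK293 cells at 600 cells/well. After 5 h at 37 C/5% CO2 compounds were added; plates stayed at 37 C for 40 h with serial luminescence reads.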
# [4] = qHTS RealTime-Glo MT Cell Viability Assay in HepG2 cells - 8 hour (AID 1224873); further: nearly all actives have a fitted effect of over 55% in size
# How it was run: as §1
# [5] = A CellTox Green Cytotoxicity Assay to monitor cytotoxicity in HEK293 cells - 24 hour (AID 1224875); further: series mostly up to about 77 µM; nearly all actives have a fitted effect of over 45% in size
# How it was run: as §2
# [6] = A CellTox Green Cytotoxicity Assay to monitor cytotoxicity in HepG2 cells - 16 hour (AID 1224876); further: nearly all actives have a fitted effect of over 45% in size
# How it was run: (§4)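 Fluorescent DNA-binding dye, 600 HepG2 cells/well, 5 h preincubation then compound in DMSO; same plates read at 0–40 h, 37 C.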
# [7] = qHTS RealTime-Glo MT Cell Viability Assay in HepG2 cells - 32 hour (AID 1224877); further: nearly all actives have a fitted effect of over 55% in size
# How it was run: (§5)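 qHTS, HepG2, 600 cells/well, RealTime-Glo (NanoLuc + prosubstrate) added with cells; 5 h preincubation; DMSO compound addition; 37 C; luminescence at 0/8/16/24/32/40 h.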
# [8] = A CellTox Green Cytotoxicity Assay to monitor cytotoxicity in HepG2 cells - 24 hour (AID 1224878); further: nearly all actives have a fitted effect of over 45% in size
# How it was run: as §4
# [9] = A CellTox Green Cytotoxicity Assay to monitor cytotoxicity in HepG2 cells - 40 hour (AID 1224879); further: nearly all actives have a fitted effect of over 40% in size
# How it was run: as §4
# [10] = qHTS RealTime-Glo MT Cell Viability Assay in HEK293 cells - 0 hour (AID 1224880); further: nearly all actives have a fitted effect of over 45% in size; further: potency means the concentration at half of the fitted maximal effect
# How it was run: (§6)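 Measured as luminescence from the same continuously cultured HEK293 wells at successive time points (0, 8, 16, 24, 32, 40 h) after compound addition. Reagent present from seeding; dosing at 5 h; incubation 37 C.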
# [11] = A CellTox Green Cytotoxicity Assay to monitor cytotoxicity in HEK293 cells - 32 hour (AID 1224881); further: nearly all actives have a fitted effect of over 40% in size
# How it was run: as §2
# [12] = A CellTox Green Cytotoxicity Assay to monitor cytotoxicity in HepG2 cells - 0 hour (AID 1224882); further: nearly all actives have a fitted effect of over 35% in size
# How it was run: as §4
# [13] = A CellTox Green Cytotoxicity Assay to monitor cytotoxicity in HepG2 cells - 32 hour (AID 1224883); further: nearly all actives have a fitted effect of over 50% in size
# How it was run: as §4
# [14] = A CellTox Green Cytotoxicity Assay to monitor cytotoxicity in HEK293 cells - 8 hour (AID 1224884); further: nearly all actives have a fitted effect of over 35% in size
# How it was run: as §2
# [15] = qHTS RealTime-Glo MT Cell Viability Assay in HepG2 cells - 16 hour (AID 1224885); further: nearly all actives have a fitted effect of over 50% in size
# How it was run: as §5
# [16] = qHTS RealTime-Glo MT Cell Viability Assay in HEK293 cells - 8 hour (AID 1224887)
# How it was run: as §6
# [17] = A CellTox Green Cytotoxicity Assay to monitor cytotoxicity in HEK293 cells - 16 hour (AID 1224888); further: nearly all actives have a fitted effect of over 35% in size
# How it was run: as §2
# [18] = qHTS RealTime-Glo MT Cell Viability Assay in HepG2 cells - 0 hour (AID 1224889); further: nearly all actives have a fitted effect of over 50% in size; further: potency means the concentration at half of the fitted maximal effect
# How it was run: as §5
# [19] = qHTS RealTime-Glo MT Cell Viability Assay in HEK293 cells - 40 hour (AID 1224874); conditions: RealTime-Glo luminescence; max response: active compounds read low; further: nearly all actives have a fitted effect of over 50% in size
# How it was run: as §6
# [20] = qHTS RealTime-Glo MT Cell Viability Assay in HEK293 cells - 24 hour (AID 1224886)
# How it was run: as §3
Structure (SMILES),Potency [1],Potency [2],Potency [3],outcome [4],Potency [5],Potency [6],Potency [7],Potency [8],Potency [9],Potency [10],Potency [11],Potency [12],Potency [13],Potency [14],outcome [15],Potency [16],Potency [17],Potency [18],max response [19],Potency [20]
CCOC(=O)CC(O)(CC(=O)OCC)C(=O)OCC,inactive,inactive,inactive,inactive,inactive,inactive,inactive,inactive,inactive,inactive,inactive,inactive,inactive,inactive,inactive,inactive,inactive,inactive,–,–
[O-][n+]1ccc(Cl)cc1,inactive,inactive,inactive,inactive,inactive,inactive,inactive,inactive,inactive,–,inactive,inactive,–,inactive,inactive,–,inactive,inactive,17.4%,inactive
CC(C)NC(=O)c1ccccc1N,inactive,inactive,inactive,inactive,inactive,inactive,inactive,inactive,inactive,inactive,inactive,inactive,–,–,inactive,inactive,–,inactive,0.226%,inactive
O=S(=O)(O)c1cc(Cl)c(Cl)cc1Cl,inactive,inactive,inactive,inactive,inactive,–,inactive,–,inactive,inactive,inactive,inactive,inactive,inactive,inactive,inactive,–,inactive,-19.4%,inactive
O=c1[nH][nH]c2ccccc12,inactive,inactive,inactive,inactive,inactive,inactive,inactive,inactive,inactive,inactive,inactive,inactive,inactive,inactive,inactive,inactive,inactive,inactive,–,inactive
O=C(c1ccc(Cl)cc1)c1ccc(Cl)cc1,inactive,inactive,inactive,inactive,inactive,inactive,inactive,–,–,inactive,inactive,inactive,–,inactive,inactive,inactive,inactive,inactive,-15%,inactive
CCCCOC(=O)CC#N,inactive,inactive,–,inactive,inactive,inactive,inactive,inactive,inactive,inactive,inactive,inactive,inactive,inactive,inactive,inactive,inactive,inactive,7.32%,inactive
CCCCCCCCCCCCSC#N,inactive,inactive,inactive,inactive,inactive,inactive,inactive,inactive,inactive,–,inactive,inactive,inactive,inactive,inactive,inactive,inactive,inactive,0.323%,inactive
CCN(CC)CC(=O)OCC(=O)[C@@]1(O)CC[C@H]2[C@@H]3CCC4=CC(=O)CC[C@]4(C)[C@H]3[C@@H](O)C[C@@]21C,inactive,inactive,–,inactive,inactive,inactive,inactive,inactive,inactive,1900 nM (active),inactive,inactive,inactive,inactive,inactive,inactive,inactive,1070 nM (active),-1.53%,inactive
CCCCCCCCNC,inactive,inactive,inactive,inactive,inactive,inactive,inactive,inactive,inactive,–,inactive,inactive,inactive,–,inactive,inactive,–,inactive,3.01%,–
CC/C=C/CCO,inactive,inactive,inactive,inactive,inactive,inactive,inactive,inactive,inactive,–,inactive,inactive,inactive,inactive,inactive,inactive,inactive,inactive,-11.5%,inactive
CCCc1nc(C)c2c(=O)[nH]c(-c3cc(S(=O)(=O)N4CCN(CC)CC4)ccc3OCC)nn12,inactive,inactive,inactive,inactive,inactive,inactive,inactive,inactive,inactive,inactive,inactive,inactive,inactive,inactive,inactive,inactive,inactive,inactive,–,–
O=[N+]([O-])c1ccc(Cl)cc1Cl,inactive,inactive,–,inactive,inactive,inactive,inactive,inactive,inactive,inactive,inactive,inactive,inactive,inactive,inactive,inactive,inactive,inactive,2.44%,inactive
CC(C)=CCC[C@H](C)CCO,inactive,inactive,inactive,inactive,inactive,inactive,inactive,inactive,–,inactive,inactive,inactive,inactive,inactive,inactive,inactive,inactive,inactive,-1.49%,inactive
Nc1nc(Cl)nc2c1ncn2[C@H]1C[C@H](O)[C@@H](CO)O1,inactive,inactive,inactive,inactive,inactive,inactive,inactive,inactive,inactive,–,inactive,inactive,inactive,inactive,inactive,inactive,inactive,inactive,-25.7%,inactive
Cc1nc(C)c(C)nc1C,inactive,inactive,–,inactive,inactive,inactive,inactive,inactive,inactive,inactive,inactive,inactive,inactive,inactive,inactive,inactive,inactive,inactive,-5.51%,inactive
Cc1c(Nc2ncccc2C(=O)O)cccc1C(F)(F)F,inactive,inactive,inactive,inactive,inactive,inactive,inactive,inactive,inactive,–,inactive,inactive,–,inactive,inactive,inactive,inactive,inactive,0.365%,inactive
CC(CC(C#N)(c1ccccc1)C(C)C)N(C)C (stereo unspecified),inactive,inactive,–,inactive,inactive,inactive,inactive,inactive,inactive,inactive,inactive,inactive,inactive,inactive,inactive,–,inactive,inactive,6.67%,inactive
NC(=O)c1ccccc1,inactive,inactive,–,inactive,inactive,inactive,inactive,inactive,inactive,inactive,inactive,inactive,inactive,inactive,inactive,–,inactive,inactive,1.7%,inactive
O=C(Nc1ccc2c(c1)Cc1ccccc1-2)C(F)(F)F,inactive,inactive,–,inactive,inactive,inactive,inactive,inactive,inactive,–,inactive,inactive,inactive,inactive,inactive,inactive,inactive,inactive,–,–
